Compounds without any hit were thinned out: in the full panel of roughly 79,000, 15% have a hit. Calls of active or inactive are those of the source. Cut-off read from the data, not from the text of the source: active = growth inhibition above about 70%; inactive = the rest.
Columns and labels:
[1] = NCI Yeast Anticancer Drug Screen. Data for the rad52 strain (AID 147);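 note: 0% = growth of vehicle-treated control cultures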; conditions: S. cerevisiae rad52 mutant growth inhibition, active compounds read high
How it was run: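 Yeast strain carrying a DNA damage repair alteration was exposed to test compounds. Growth inhibition was measured relative to vehicle-treated controls.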

[2] = NCI Yeast Anticancer Drug Screen. Data for the wt1 strain (AID 149);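 note: 0% = growth of vehicle-treated wt1 cultures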; conditions: S. cerevisiae wt1 strain (SPY 50644) growth inhibition, active compounds read high
How it was run: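 Growth inhibition read against vehicle controls after compound exposure of the wt1 yeast strain.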

[3] = NCI Yeast Anticancer Drug Screen. Data for the rad50EPP+ strain (AID 151);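 note: 0% = growth of vehicle-treated control cultures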; conditions: S. cerevisiae rad50 mutant strain, active compounds read high
How it was run: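 Yeast strain carrying rad50 alteration (rad50EPP+) exposed to compounds; growth inhibition measured relative to vehicle-treated controls.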

[4] = NCI Yeast Anticancer Drug Screen. Data for the mgt1 strain (AID 153); conditions: S. cerevisiae mgt1 mutant growth inhibition, active compounds read high
How it was run: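 Yeast mgt1 strain (DNA repair/cell-cycle alteration panel) exposed to compounds; growth inhibition measured relative to vehicle-treated controls.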

[5] = NCI Yeast Anticancer Drug Screen. Data for the rad50 strain (AID 155);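 note: 0% = growth of vehicle-only cultures of the same strain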; conditions: S. cerevisiae rad50 strain growth inhibition, active compounds read high
How it was run: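 Readout: growth inhibition relative to vehicle-treated cultures. Compound exposure was carried out in a genetically defined yeast strain deficient in DNA damage repair.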

[6] = NCI Yeast Anticancer Drug Screen. Data for the mec2-1 strain (AID 157); conditions: S. cerevisiae mec2-1 strain, active compounds read high
How it was run: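 mec2-1 yeast strain, carrying an alteration in DNA damage repair or cell cycle control, was exposed to compounds; growth inhibition was measured relative to vehicle-treated controls.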

[7] = NCI Yeast Anticancer Drug Screen. Data for the rad14 strain (AID 159);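 note: 0% = growth of vehicle-treated control cultures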; conditions: S. cerevisiae rad14 strain growth inhibition, active compounds read high
How it was run: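 Growth inhibition vs vehicle controls; genetically altered yeast strain (DNA damage repair defect) treated with test compounds.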

[8] = NCI Yeast Anticancer Drug Screen. Data for the sgs1 mgt1 strain (AID 161);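 note: 0% = growth of cultures given vehicle only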; conditions: S. cerevisiae sgs1 mgt1 strain, active compounds read high
How it was run: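 Compounds are added to genetically altered yeast, and growth is compared with cultures given vehicle alone to give percent inhibition.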

[9] = NCI Yeast Anticancer Drug Screen. Data for the cln2 rad14 strain (AID 165);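 note: 0% = growth equal to vehicle treated cultures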; conditions: S. cerevisiae cln2 rad14 strain, active compounds read high
How it was run: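 Yeast carrying cln2 and rad14 alterations (cell cycle control and DNA damage repair) were exposed to compounds. Growth inhibition was measured against vehicle-treated controls.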

[10] = NCI Yeast Anticancer Drug Screen. Data for the bub3 strain (AID 167); conditions: S. cerevisiae bub3 mutant strain, active compounds read high
How it was run: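 Readout: yeast growth inhibition, expressed relative to vehicle-only wells. The test organism is a mutant strain from a panel with lesions in DNA repair or checkpoint genes.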

[11] = NCI Yeast Anticancer Drug Screen. Data for the wt2 strain (AID 169);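 note: 0% = growth of vehicle-treated yeast cultures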; conditions: S. cerevisiae wt2 strain growth inhibition, active compounds read high
How it was run: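 Yeast cells were exposed to test compounds, and growth inhibition was measured relative to vehicle-treated controls.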

[12] = NCI Yeast Anticancer Drug Screen. Data for the mlh1 strain (AID 171);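 note: 0% = growth of vehicle-treated control cultures of the same strain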; conditions: S. cerevisiae mlh1 strain growth inhibition, active compounds read high
How it was run: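 Yeast carrying a defined genetic alteration in DNA damage repair or cell cycle control were exposed to test compounds. Growth inhibition was measured relative to vehicle-treated controls.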

[13] = NCI Yeast Anticancer Drug Screen. Data for the sgs1 strain (AID 173);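 note: 0% = growth of vehicle-only control cultures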; conditions: S. cerevisiae sgs1 mutant, active compounds read high
How it was run: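 Yeast mutant strains carrying defined defects in DNA damage repair or cell cycle control were exposed to test compounds. Growth inhibition was scored against vehicle-treated controls.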

[14] = NCI Yeast Anticancer Drug Screen. Data for the rad18 strain (AID 177); conditions: S. cerevisiae rad18 mutant growth inhibition, active compounds read high
How it was run: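 Yeast carrying a defined DNA damage repair alteration were exposed to compounds. Growth inhibition was expressed relative to vehicle-treated controls.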

[15] = at 5.0 µM (retest, dose inferred, filed as 0.5)
[16] = at 50.0 µM (retest, dose inferred, filed as 5.0)

Measured: growth inhibition

Cc1oc2ccccc2c(=O)c1Cn1nnc2ccccc21
active: [5]; at 100.0 µM 73%
inactive: [1]; at 1.2 µM -1% | [1]; at 3.7 µM -2% | [1]; at 11.0 µM 0% | [1]; at 33.0 µM 9% | [1]; at 100.0 µM 56% | [2]; at 1.2 µM -2% | [2]; at 3.7 µM -1% | [2]; at 11.0 µM -2% | [2]; at 33.0 µM -6% | [2]; at 100.0 µM 6% | [3]; at 1.2 µM -1% | [3]; at 3.7 µM 3% | [3]; at 11.0 µM 8% | [3]; at 33.0 µM 17% | [3]; at 100.0 µM 35% | [4]; at 1.2 µM 0% | [4]; at 3.7 µM 2% | [4]; at 11.0 µM 0% | [4]; at 33.0 µM 2% | [4]; at 100.0 µM 26% | [5]; at 1.2 µM -3% | [5]; at 3.7 µM -1% | [5]; [15] -20% | [5]; at 11.0 µM -1% | [5]; at 33.0 µM 13% | [5]; [16] 47% | [5]; at 50.0 µM 4.55% | [6]; at 1.2 µM -2% | [6]; at 3.7 µM -3% | [6]; [15] 1% | [6]; at 11.0 µM -2% | [6]; at 33.0 µM 1% | [6]; [16] 5% | [6]; at 50.0 µM 14.6% | [6]; at 100.0 µM 36% | [7]; at 1.2 µM -1% | [7]; at 3.7 µM -1% | [7]; at 11.0 µM 1% | [7]; at 33.0 µM 8% | [7]; at 100.0 µM 36% | [8]; [15] -1% | [8]; [16] 22% | [8]; at 50.0 µM 16.9% | [9]; [15] 9% | [9]; [16] 50% | [9]; at 50.0 µM 15.7% | [10]; at 1.2 µM -1% | [10]; at 3.7 µM -2% | [10]; [15] 3% | [10]; at 11.0 µM 0% | [10]; at 33.0 µM 10% | [10]; [16] 41% | [10]; at 50.0 µM 21.9% | [10]; at 100.0 µM 67% | [11]; at 1.2 µM -2% | [11]; at 3.7 µM -2% | [11]; at 11.0 µM -1% | [11]; at 33.0 µM 0% | [11]; at 100.0 µM 32% | [12]; at 1.2 µM -1% | [12]; at 3.7 µM -2% | [12]; at 11.0 µM -2% | [12]; at 33.0 µM 1% | [12]; at 100.0 µM 43% | [13]; at 1.2 µM 0% | [13]; at 3.7 µM 1% | [13]; at 11.0 µM 2% | [13]; at 33.0 µM 12% | [13]; at 100.0 µM 68% | [14]; at 1.2 µM -2% | [14]; at 3.7 µM -2% | [14]; at 11.0 µM 1% | [14]; at 33.0 µM 15% | [14]; at 100.0 µM 55%

Source: PubChem BioAssay (NCI)
